Data: PubChem BioAssay (NCI)
This is part of a sample that, as a whole, favours compounds with a hit. Of some 83,000 tested, about 20% had one in any assay.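 Values shown are percent growth following 48 h exposure of cells in 96-well plates to a single concentration of compound; below 10 was considered active.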 A number with no mark means an inactive call. Calls of active or inactive are those of the source.

Columns and labels:
Assay in all cases: NCI-60 one-dose screen, 48 h (100 = growth as untreated, 0 = no growth, -100 = all killed)
Details in all cases: 10 µM unless noted
[1] = tested on: SK-MEL-2 melanoma
[2] = tested on: EKVX NSCLC
[3] = tested on: UO-31 renal
[4] = tested on: TK-10 renal
[5] = tested on: ACHN renal
[6] = tested on: A498 renal
[7] = tested on: CCRF-CEM leukemia
[8] = tested on: MOLT-4 leukemia
[9] = tested on: SR leukemia
[10] = tested on: RPMI-8226 leukemia
[11] = tested on: OVCAR-8 ovarian
[12] = tested on: OVCAR-4 ovarian
[13] = tested on: SK-OV-3 ovarian
[14] = tested on: IGROV1 ovarian
[15] = tested on: OVCAR-3 ovarian
[16] = tested on: HS 578T breast
[17] = tested on: NCI/ADR-RES ovarian
[18] = tested on: CAKI-1 renal
[19] = tested on: OVCAR-5 ovarian
[20] = tested on: SN12C renal

| Compound | growth [1] | growth [2] [%] | growth [3] [%] | growth [4] | growth [5] | growth [6] | growth [7] | growth [8] [%] | growth [9] | growth [10] | growth [11] [%] | growth [12] | growth [13] [%] | growth [14] | growth [15] | growth [16] | growth [17] | growth [18] | growth [19] [%] | growth [20] [%] |
| --- | --- | --- | --- | --- | --- | --- | --- | --- | --- | --- | --- | --- | --- | --- | --- | --- | --- | --- | --- | --- |
| N=c1c(S(=O)(=O)c2ccccc2)cc2c(=O)n3ccccc3nc2n1C1CCCC1 | 104% | 78.1 | 50.9 | 82.5% | 86% | -1.39% (active) | 93.6% | 82 | 82.4% | 92.9% | 88.3 | 95.5% | 104 | 97% | 93.9% | 95.6% | 87.4% | – | – | – |
| CC(=O)O[C@H]1CC[C@]2(C)[C@H]3CC=C4[C@@H]5[C@H](C)[C@@H](C)CC[C@]5(C(=O)NCCNCCNCCN)CC[C@@]4(C)[C@]3(C)CC[C@H]2C1(C)C | 105% | 72.6 | 63.5 | 101% | 91.5% | 95.4% | 62.1% | 49.9 | -5.48% (active) | 42.3% | 96 | 95.2% | 106 | 57% | 89.8% | 95.4% | 89.8% | 55.8% | 96.1 | – |
| CC(C)(C)c1nc(-c2ccc(O)c(O)c2)cs1 | 93.3% | 88.9 | 39.5 | 89.2% | 50% | 104% | 26.4% | 44.1 | 26.9% | 39.2% | 60.9 | 76.2% | 90.6 | 43.8% | 61.2% | 85.9% | 35.5% | 54.8% | 91 | – |
| CCOc1ccc(NC(=O)c2ccccc2-c2ccccc2C(=O)O)cc1 | 101% | 101 | 88.7 | 110% | – | 93.3% | 99.5% | 83.6 | 89.7% | 101% | 111 | – | 109 | 110% | 110% | 103% | 108% | 98.9% | 98.6 | – |
| C=C(C)[C@@H]1CC[C@]2(C(=O)N3CCN(CC)CC3)CC[C@]3(C)[C@H](CC[C@@H]4[C@@](C)(CCC(=O)N5CCN(CC)CC5)[C@H](C(=C)C)CC[C@]43C)[C@@H]12 | 90.2% | 52.5 | 28.2 | 49.6% | -49.8% (active) | 92.6% | 49.4% | 34 | 5.68% (active) | 22.3% | 78.3 | 77.4% | 95.5 | 73.6% | 60.5% | 80.8% | 67.6% | -15.3% (active) | 72.3 | – |
| CC1(C)C(=O)CC[C@]2(C)[C@H]3C(=O)C=C4[C@@H]5C[C@@](C)(C(=O)NCCNCCN)CC[C@]5(C)CC[C@@]4(C)[C@]3(C)CC[C@@H]12 | 121% | 105 | 76.8 | 147% | 104% | 101% | 75.9% | 82.5 | 20% | 91.1% | 99.6 | 105% | 104 | 96.4% | 104% | 97.5% | 102% | 92.5% | 108 | – |
| NNC(=O)c1nc2ccccc2[nH]1 | 99.4% | 102 | 101 | 111% | 107% | 96.2% | 109% | 79.8 | 96.4% | – | 97.1 | 118% | 83.3 | 106% | 108% | 109% | 112% | 94.9% | – | – |
| COc1ccc(-c2nc3ncccn3c2-c2nc3ccc(Br)cc3[nH]2)cc1 | 83.5% | – | 84.4 | 101% | 88.6% | 75.5% | – | – | 61.1% | 60.6% | – | 101% | 105 | 94% | 72.7% | – | 87.3% | 93.7% | 95.6 | 89 |
| COc1cc2[nH]c(C(=O)c3cc(OC)c(OC)c(OC)c3)c(N)c2cc1C#CC1CC1 | 34.7% | – | 38.2 | 92.2% | 24.8% | -13.4% (active) | 24.9% | 44.5 | 13.4% | 47.6% | 55.7 | – | 32.4 | 42.1% | 2.8% (active) | -1.8% (active) | 27.7% | – | 38.4 | 61 |
| CCCCCC1CCCCN1C(=O)OCC (stereo not given) | 94.9% | 124 | – | 100% | 98.8% | 91.4% | 96.6% | 79.9 | – | 103% | 107 | 105% | 98.5 | – | 109% | 110% | 111% | 99.4% | 94.7 | – |
| COc1ccc2nc(-c3c(-c4ccccc4)nc4ncccn34)[nH]c2c1 | 113% | – | 108 | 109% | 90.4% | 86.6% | – | – | 90.3% | 88% | – | 93.2% | – | 111% | 108% | – | 108% | 103% | 97.9 | 104 |
| Nc1nc2c(c(=O)[nH]1)C(c1ccc3c(c1)OCO3)C=C(C(=O)O)N2 (stereo not given) | 116% | – | 102 | 117% | 111% | 94.7% | 126% | 106 | 103% | 129% | 106 | 103% | 118 | 111% | 123% | 106% | 109% | 97.1% | 114 | 113 |
| CCCC(=O)N1CCCCC1CC (stereo not given) | 109% | – | 108 | 113% | 97.1% | 90.8% | 95.3% | 113 | 102% | 95.7% | 95.3 | 102% | 111 | 120% | 105% | – | 115% | – | 87.5 | 105 |
| COc1cc(C(=O)/C=C/c2cc(-c3ccc4c(c3)OCO4)n[nH]2)cc(OC)c1OC | 84.7% | – | 39.4 | 67% | 42.7% | 4.49% (active) | – | – | -25.3% (active) | -42.4% (active) | – | 27.7% | 60.8 | 64.8% | -17.8% (active) | – | -13.5% (active) | 66.3% | 57.6 | 25.7 |
| COc1ccc2c(c1)C/C(=C\c1cc(-c3ccc4c(c3)OCO4)n[nH]1)C2=O | 128% | – | 75.1 | 162% | 82.8% | 85.5% | – | – | 73.7% | 45.8% | – | 90.9% | 95.6 | 99.1% | 71.3% | 99.4% | 109% | 90.3% | 98.3 | 95.2 |
| O=c1c2sc3ncc(Br)cc3c2ncn1-c1cccc(Cl)c1 | 96.3% | – | 52.1 | 73.6% | 28% | 71.7% | – | – | 76.6% | 75.1% | – | -25.9% (active) | 67.6 | 83.9% | – | – | 80.8% | 98.8% | 94.6 | 64.5 |
| O=C(c1ccccc1)C(CN1CCOCC1)c1ccccc1 (stereo not given) | -8.58% (active) | – | 11.2 | 9.68% (active) | 6.83% (active) | 93% | 4.53% (active) | 19.2 | -0.205% (active) | -8.68% (active) | 14.2 | – | 91.6 | 7.53% (active) | -10.7% (active) | 59.8% | 18.8% | – | 116 | 28.1 |
| COc1ccc(NC(=O)c2ccc3c(c2)nc(-c2cc4ccccc4[nH]c2=O)n3-c2cc(C(C)(C)C)[nH]n2)cc1 | 99.7% | – | 86.3 | 107% | 97.1% | 85.8% | – | 63.1 | 84.8% | 83.9% | 97.6 | 86.5% | 111 | 80.7% | 100% | 80.9% | 103% | 97.2% | 95.9 | 93.2 |
